Laboratory results from the supplement of paper PMC10849652.
Targets with a hit are over-represented here; the source holds about 7,900 in all. About 0.6% of all pairs of compound and target were hits.

Columns and labels:
Experiment in all cases: log2 fold change, soluble protein after heating vs DMSO (PISA); higher = thermal stabilisation; K562 cells, 10 uM, 30 min; active = over 0.2 and 3.5 SD of the protein, either way, in both replicates (recomputed)
[1] = compound: C1=CC=C(C=C1)[C@H](COC2=CC3=C(C=C2)NC(=O)N3)NC(=O)C4=CC=CN(C4=O)CC5=CC(=C(C=C5)F)F
Procedure, shortened: (§1)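 Soluble protein was defined as the supernatant after 21,000xg for 90 min. It came from K562 cells at 2×10^6 cells/mL given 10 μM compound for 30 min, heated in aliquots for 3 min across 48°C-58°C, pooled, and extracted in PBS with 0.5% NP-40 at 4°C, and was quantified by TMTpro 16plex LC-MS/MS with equalised channel sums. Thermal stability against control samples, from duplicates, is reported as log2 fold change.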

[2] = compound: CC1=C(SC2=C1C(=N[C@H](C3=NN=C(N32)C)CC(=O)N)C4=CC=C(C=C4)Cl)C
Procedure, shortened: as §1

[3] = compound: CC1=C2C(=CC=C1)N=C(N(C2=O)C3=CC=CC=C3C)CN4C=NC5=C(N=CN=C54)N
Procedure, shortened: as §1

[4] = compound: Cc1sc2c(c1C)C(c1ccc(Cl)cc1)=N[C@@H](CC(=O)OC(C)(C)C)c1nnc(C)n1-2
Procedure, shortened: as §1

[5] = compound: c1ccc([C@@H]2C[C@H]2NC2CCNCC2)cc1
Procedure, shortened: as §1

Measured: log2 fold change

HSPA8 (UniProt P11142)
Chain of UniProt P11142 (P11142 whole entry, looked up): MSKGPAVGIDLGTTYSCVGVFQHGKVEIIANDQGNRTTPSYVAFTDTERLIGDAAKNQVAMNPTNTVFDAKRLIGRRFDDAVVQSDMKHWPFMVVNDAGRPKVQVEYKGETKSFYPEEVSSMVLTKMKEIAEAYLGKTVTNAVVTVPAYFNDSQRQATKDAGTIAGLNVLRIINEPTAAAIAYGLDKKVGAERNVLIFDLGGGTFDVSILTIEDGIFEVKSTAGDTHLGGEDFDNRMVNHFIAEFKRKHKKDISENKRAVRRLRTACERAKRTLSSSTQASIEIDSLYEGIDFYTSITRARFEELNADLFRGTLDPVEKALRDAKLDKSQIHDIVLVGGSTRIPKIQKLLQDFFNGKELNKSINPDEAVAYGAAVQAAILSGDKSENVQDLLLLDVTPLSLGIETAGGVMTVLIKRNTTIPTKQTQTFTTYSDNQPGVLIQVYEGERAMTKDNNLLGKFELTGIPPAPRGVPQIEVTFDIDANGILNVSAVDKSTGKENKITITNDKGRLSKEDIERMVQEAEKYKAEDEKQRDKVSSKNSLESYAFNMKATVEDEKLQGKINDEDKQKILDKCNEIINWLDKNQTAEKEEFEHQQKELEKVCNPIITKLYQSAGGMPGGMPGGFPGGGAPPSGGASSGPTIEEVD
inactive: [1] -0.019 | [2] -0.032 | [3] -0.02 | [4] 0.005 | [5] -0.008

GLUL (UniProt P15104)
Chain of UniProt P15104 (P15104 whole entry, looked up): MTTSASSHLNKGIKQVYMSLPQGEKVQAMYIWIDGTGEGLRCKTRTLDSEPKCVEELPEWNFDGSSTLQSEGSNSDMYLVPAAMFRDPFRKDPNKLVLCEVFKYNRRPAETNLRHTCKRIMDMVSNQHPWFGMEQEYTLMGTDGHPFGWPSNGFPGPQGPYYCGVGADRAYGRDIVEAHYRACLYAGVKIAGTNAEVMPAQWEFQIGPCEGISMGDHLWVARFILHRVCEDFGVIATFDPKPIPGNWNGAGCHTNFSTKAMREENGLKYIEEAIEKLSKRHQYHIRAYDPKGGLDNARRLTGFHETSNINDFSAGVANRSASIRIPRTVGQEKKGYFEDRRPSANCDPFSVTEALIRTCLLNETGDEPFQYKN
inactive: [1] -0.015 | [2] 0.005 | [3] 0 | [4] -0.007 | [5] 0.02

GNAS (UniProt Q5JWF2)
Chain of UniProt Q5JWF2 (Q5JWF2 whole entry, looked up): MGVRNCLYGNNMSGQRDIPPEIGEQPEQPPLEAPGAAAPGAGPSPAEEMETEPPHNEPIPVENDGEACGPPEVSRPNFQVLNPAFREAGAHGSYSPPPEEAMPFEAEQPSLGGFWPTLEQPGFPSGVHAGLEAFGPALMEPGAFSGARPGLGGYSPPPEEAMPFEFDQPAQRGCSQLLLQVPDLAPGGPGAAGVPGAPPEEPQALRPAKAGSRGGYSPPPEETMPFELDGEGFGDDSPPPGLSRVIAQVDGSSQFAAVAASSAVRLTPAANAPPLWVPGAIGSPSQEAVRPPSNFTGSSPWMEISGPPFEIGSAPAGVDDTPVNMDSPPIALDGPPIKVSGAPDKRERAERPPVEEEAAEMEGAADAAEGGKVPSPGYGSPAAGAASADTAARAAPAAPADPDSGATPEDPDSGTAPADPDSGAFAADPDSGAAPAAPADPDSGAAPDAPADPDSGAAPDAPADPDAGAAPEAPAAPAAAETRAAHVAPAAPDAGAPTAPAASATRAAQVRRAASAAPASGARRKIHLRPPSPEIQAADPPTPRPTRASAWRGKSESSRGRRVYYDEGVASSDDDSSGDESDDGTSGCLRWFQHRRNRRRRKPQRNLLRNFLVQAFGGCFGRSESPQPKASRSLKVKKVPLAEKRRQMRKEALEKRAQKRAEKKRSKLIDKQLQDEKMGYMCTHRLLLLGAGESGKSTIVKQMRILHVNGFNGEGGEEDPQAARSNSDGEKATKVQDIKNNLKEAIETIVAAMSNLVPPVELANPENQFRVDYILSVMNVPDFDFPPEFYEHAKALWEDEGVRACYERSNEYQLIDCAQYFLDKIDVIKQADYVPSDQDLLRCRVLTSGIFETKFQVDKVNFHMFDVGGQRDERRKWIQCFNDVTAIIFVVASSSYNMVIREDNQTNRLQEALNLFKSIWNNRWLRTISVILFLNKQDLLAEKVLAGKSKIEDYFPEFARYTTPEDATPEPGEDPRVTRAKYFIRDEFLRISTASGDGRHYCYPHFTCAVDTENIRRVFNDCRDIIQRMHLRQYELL
inactive: [1] 0.016 | [2] -0.008 | [3] 0.045 | [4] -0.038 | [5] 0.013

GEMIN6 (UniProt Q8WXD5)
Chain of UniProt Q8WXD5 (Q8WXD5 whole entry, looked up): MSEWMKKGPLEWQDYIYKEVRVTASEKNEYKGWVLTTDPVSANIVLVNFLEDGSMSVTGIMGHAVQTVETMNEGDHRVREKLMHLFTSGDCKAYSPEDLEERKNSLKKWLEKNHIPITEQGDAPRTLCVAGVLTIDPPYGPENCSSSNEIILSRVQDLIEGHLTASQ
inactive: [1] 0.027 | [2] -0.111 | [3] -0.053 | [4] -0.113 | [5] -0.063

HMOX2 (UniProt P30519)
Chain of UniProt P30519 (P30519 whole entry, looked up): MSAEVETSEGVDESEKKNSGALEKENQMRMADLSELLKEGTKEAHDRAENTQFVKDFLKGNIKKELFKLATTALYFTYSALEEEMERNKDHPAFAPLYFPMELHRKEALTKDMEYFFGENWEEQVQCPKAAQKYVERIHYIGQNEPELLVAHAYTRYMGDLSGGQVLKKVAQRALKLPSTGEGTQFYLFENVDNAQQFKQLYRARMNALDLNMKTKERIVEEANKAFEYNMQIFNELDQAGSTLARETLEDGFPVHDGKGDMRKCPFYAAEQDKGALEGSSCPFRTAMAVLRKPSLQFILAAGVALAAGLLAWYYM
inactive: [1] 0.024 | [2] 0.035 | [3] 0.169 | [4] 0.047 | [5] -0.036

HMGB3 (UniProt O15347)
Chain of UniProt O15347 (O15347 whole entry, looked up): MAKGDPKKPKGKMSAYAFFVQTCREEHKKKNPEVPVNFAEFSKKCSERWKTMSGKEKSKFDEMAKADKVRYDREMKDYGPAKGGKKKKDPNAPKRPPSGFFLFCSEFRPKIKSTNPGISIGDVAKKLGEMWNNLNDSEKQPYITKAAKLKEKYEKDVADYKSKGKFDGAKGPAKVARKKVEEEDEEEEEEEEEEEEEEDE
inactive: [1] -0.005 | [2] 0.022 | [3] -0.03 | [4] -0.055 | [5] -0.033

GLS isoform 3 (UniProt O94925)
Chain of UniProt O94925 (O94925 whole entry, looked up): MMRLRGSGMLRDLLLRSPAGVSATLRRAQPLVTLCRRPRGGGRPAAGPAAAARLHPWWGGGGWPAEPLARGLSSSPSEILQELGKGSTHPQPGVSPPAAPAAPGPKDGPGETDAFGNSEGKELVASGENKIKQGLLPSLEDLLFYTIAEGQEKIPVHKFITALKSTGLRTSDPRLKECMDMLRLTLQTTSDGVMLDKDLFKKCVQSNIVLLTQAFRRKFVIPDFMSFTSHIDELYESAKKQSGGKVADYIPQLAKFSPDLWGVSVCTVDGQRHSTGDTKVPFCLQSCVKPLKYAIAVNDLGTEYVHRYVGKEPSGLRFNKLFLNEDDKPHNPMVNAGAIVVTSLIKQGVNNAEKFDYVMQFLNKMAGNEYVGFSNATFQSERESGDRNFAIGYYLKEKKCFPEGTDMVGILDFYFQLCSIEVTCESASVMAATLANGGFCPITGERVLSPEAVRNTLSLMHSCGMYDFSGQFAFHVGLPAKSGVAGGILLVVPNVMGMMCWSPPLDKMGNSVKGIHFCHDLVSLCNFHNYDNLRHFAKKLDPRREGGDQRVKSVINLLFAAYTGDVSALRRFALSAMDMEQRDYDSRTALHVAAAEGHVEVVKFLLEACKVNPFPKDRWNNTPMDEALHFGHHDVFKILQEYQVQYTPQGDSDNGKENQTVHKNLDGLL
inactive: [1] -0.077 | [2] 0.204 | [3] 0.024 | [4] -0.168 | [5] 0.067

FECH isoform 2 (UniProt P22830)
Chain of UniProt P22830 (P22830 whole entry, looked up): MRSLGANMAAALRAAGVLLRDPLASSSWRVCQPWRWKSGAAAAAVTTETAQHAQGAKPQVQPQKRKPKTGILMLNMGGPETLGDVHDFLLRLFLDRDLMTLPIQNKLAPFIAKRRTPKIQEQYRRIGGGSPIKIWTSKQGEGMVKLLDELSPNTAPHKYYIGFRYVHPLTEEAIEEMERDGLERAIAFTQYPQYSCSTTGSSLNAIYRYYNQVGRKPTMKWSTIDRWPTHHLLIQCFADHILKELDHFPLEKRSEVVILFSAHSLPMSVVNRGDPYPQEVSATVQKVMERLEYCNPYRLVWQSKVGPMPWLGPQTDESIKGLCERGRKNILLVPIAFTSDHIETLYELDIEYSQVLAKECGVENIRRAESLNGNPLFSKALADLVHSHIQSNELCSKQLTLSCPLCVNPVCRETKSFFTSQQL
inactive: [1] 0.008 | [2] 0.03 | [3] 0.023 | [4] -0.07 | [5] -0.08

H2AZ1 (UniProt P0C0S5)
Chain of UniProt P0C0S5 (P0C0S5 whole entry, looked up): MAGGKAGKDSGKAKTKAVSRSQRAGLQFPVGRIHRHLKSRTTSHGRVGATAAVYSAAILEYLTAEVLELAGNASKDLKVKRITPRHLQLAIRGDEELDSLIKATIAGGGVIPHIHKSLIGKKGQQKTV
inactive: [1] 0.12 | [2] -0.153 | [3] -0.247 | [4] -0.021 | [5] 0.123
